{"source": "PubChem BioAssay AID588852", "about": "(The Scripps Research Institute Molecular Screening Center, 2011)", "note": "Out of some 360,000 compounds screened, about 4,600 (1.3%) were called active.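 How the source made its calls: active means percent inhibition above its own plate's cutoff, namely the mean of that plate's compound wells plus 3 SD; inactive means the rest.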 Many of the other results were omitted from the sample, so actives are more common in it than they were.", "data": [{"biological_target": "Muscarinic acetylcholine receptor M1 (Homo sapiens) (UniProt P11229)", "sequence (P11229 whole entry, looked up)": "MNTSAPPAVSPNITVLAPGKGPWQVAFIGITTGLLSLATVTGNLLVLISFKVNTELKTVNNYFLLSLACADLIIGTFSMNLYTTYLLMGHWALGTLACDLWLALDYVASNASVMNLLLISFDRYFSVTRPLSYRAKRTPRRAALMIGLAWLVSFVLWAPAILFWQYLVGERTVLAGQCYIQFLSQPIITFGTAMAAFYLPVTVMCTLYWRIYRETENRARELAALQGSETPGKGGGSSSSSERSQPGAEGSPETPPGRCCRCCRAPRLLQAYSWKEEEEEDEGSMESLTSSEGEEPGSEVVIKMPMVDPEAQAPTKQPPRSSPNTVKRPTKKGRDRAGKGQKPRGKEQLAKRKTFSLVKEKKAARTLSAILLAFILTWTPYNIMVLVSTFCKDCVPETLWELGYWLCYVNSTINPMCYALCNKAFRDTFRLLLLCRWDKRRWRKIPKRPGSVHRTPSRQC", "assay": "CHRM1 blockers of acetylcholine calcium response – CHO-K1 cells, Fluo-8 calcium fluorescence, 1536-well, primary screen (AID 588852);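 further: peak over basal fluorescence ratio during 140 s after agonist addition; 0% = ACh EC80 plus DMSO and 100% = DMSO alone without agonist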", "conditions": "CHO-K1 hM1, Fluo-8 calcium fluorescence, ACh EC80 antagonist; at 3 µM; stronger effect = higher value", "values": [{"smiles": "CC1(C)CC(=O)C=C(N2CCOCC2)C1", "inhibition": "-7.94% (inactive)"}, {"smiles": "COc1ccc(NC(=O)NC2CC3CCCC(C2)N3Cc2ccccc2)cc1", "note": "(stereo not given)", "inhibition": "1.24% (inactive)"}, {"smiles": "COc1ccc(CNC(=O)C(C)NCc2ccccc2Cl)cc1", "note": "(stereo not given)", "inhibition": "1.81% (inactive)"}, {"smiles": "CN1CCN(c2ccc([N+](=O)[O-])c(Sc3nc4ccccc4[nH]3)c2)CC1", "inhibition": "-0.69% (inactive)"}, {"smiles": "COc1ccc(C(c2nnnn2C2CCCCC2)N2CCN(c3ccccc3F)CC2)cc1", "note": "(stereo not given)", "inhibition": "-2.28% (inactive)"}, {"smiles": "c1ccc2c(c1)OCC(CNc1ncnc3nc[nH]c13)O2", "note": "(stereo not given)", "inhibition": "101% (active)"}, {"smiles": "COc1cc(CC(=O)Nc2nc(-c3ccc(F)c(F)c3)cs2)cc(OC)c1OC", "inhibition": "32.3% (active)"}, {"smiles": "CCCCOc1ccc(C(=O)NN2CCN(C)CC2)cc1", "inhibition": "44.4% (active)"}, {"smiles": "COc1ccc(-c2cc(NC(C)=O)c3ncc(-c4cc(OC)c(OC)c(OC)c4)n3c2)cn1", "inhibition": "-10.3% (inactive)"}, {"smiles": "COc1ccc(N2CCN(C(=O)COc3ccc4c(C)cc(=O)oc4c3)CC2)cc1", "inhibition": "-5.75% (inactive)"}, {"smiles": "CCN(CC)S(=O)(=O)c1ccc(N(C)CCc2ccc(OC)c(OC)c2)nc1", "inhibition": "-0.86% (inactive)"}, {"smiles": "COc1ccccc1CN1CCN(Cc2cc(OC)c(OC)cc2OC)CC1", "inhibition": "-21.9% (inactive)"}, {"smiles": "Cc1ccc2c(NC(=O)C3CC3)cccc2n1", "inhibition": "-22.4% (inactive)"}, {"smiles": "CCN(CC)CCN(C(=O)c1ccc2c(c1)CCCC2)c1nc2c(OC)cccc2s1", "inhibition": "14.3% (inactive)"}, {"smiles": "Cc1nc2c(OCc3cccc(Cl)c3)cccn2c1N(C)CC1CC1", "inhibition": "68.1% (active)"}, {"smiles": "COc1cc(/C=C2/SC(=S)N(Cc3ccccc3)C2=O)cc(OC)c1O", "inhibition": "30.7% (active)"}, {"smiles": "CC(C(=O)NC1CCCCC1)N1C(=O)c2cccc3cccc1c23", "note": "(stereo not given)", "inhibition": "8.39% (inactive)"}, {"smiles": "COc1cc(OC)nc(N/N=C(\\c2ccccc2)c2ccncc2)n1", "inhibition": "1.36% (inactive)"}, {"smiles": "Cc1cccc(CN2CCC(n3nccc3NC(=O)c3ccccc3C)CC2)n1", "inhibition": "-7.86% (inactive)"}, {"smiles": "COC(=O)c1ccc2c(c1)S(=O)(=O)NC(=NCCCN1CCOCC1)S2", "inhibition": "-10.8% (inactive)"}, {"smiles": "COc1cc(/C=N/Nc2ccc(C)cc2)cc(Br)c1O", "inhibition": "1.92% (inactive)"}, {"smiles": "CCOC(=O)[C@H]1[C@H]2COc3ccc(C)cc3[C@@H]2N2C(=O)CN(Cc3ccc(F)cc3)C(=O)[C@@]12C", "inhibition": "35.9% (active)"}, {"smiles": "O=C(CNC(=O)c1ccccc1Br)NCCSc1ccc(Br)cc1", "inhibition": "-10.6% (inactive)"}, {"smiles": "CCSC1=NCCN1S(=O)(=O)c1ccc(F)cc1", "inhibition": "7.85% (inactive)"}, {"smiles": "FC(F)(F)Oc1ccc(-c2cn3cccnc3n2)cc1", "inhibition": "12.5% (inactive)"}, {"smiles": "CC12CCC(=O)C=C1CCC1C2C(O)CC2(C)C1CCC2(O)C(O)CO", "note": "(stereo not given)", "inhibition": "-14.1% (inactive)"}, {"smiles": "O=C(COc1cccnc1[N+](=O)[O-])Nc1ccc(Cl)cc1F", "inhibition": "3.68% (inactive)"}, {"smiles": "CC(C)(C)Cc1c(C2CCCCC2)nc2ccc(Br)cn12", "inhibition": "-23.6% (inactive)"}, {"smiles": "Cn1c2ccccc2c2c(C(=O)N3CCN(c4ccc(F)cc4)CC3)cn(C3CCCC3)c(=O)c21", "inhibition": "29.7% (active)"}, {"smiles": "CC(C)CC(=O)Nc1ccc(Cc2ccncc2)cc1", "inhibition": "-16.9% (inactive)"}, {"smiles": "CCOc1ccc(C(=O)Nc2ccc(S(=O)(=O)Nc3cc(C)on3)cc2)cc1", "inhibition": "0.49% (inactive)"}, {"smiles": "C=CCOc1ccc(/C=C/C(=O)OCC(=O)NCC2CCCO2)cc1", "note": "(stereo not given)", "inhibition": "-1.61% (inactive)"}, {"smiles": "Cc1ccccc1C#CC1=CC(=O)CC(C)(C)C1", "inhibition": "-7.17% (inactive)"}, {"smiles": "COCCNc1nc(NCc2ccc(NC(C)=O)cc2)c2sccc2n1", "inhibition": "-8.59% (inactive)"}, {"smiles": "O=C(C1CCC1)N1CCc2cc(S(=O)(=O)NCc3cccnc3)ccc21", "inhibition": "-15.2% (inactive)"}, {"smiles": "Cc1ccc(S(=O)(=O)Nc2ccc3ncccc3c2)cc1", "inhibition": "28.8% (active)"}, {"smiles": "CCOC(=O)c1ccc(-c2ccc3ncnc(N(C)Cc4sccc4C)c3c2)o1", "inhibition": "-1.82% (inactive)"}, {"smiles": "CC(C)c1nc2sc3c(c2c(=O)n1N)CC(C)(C)OC3", "inhibition": "-0.09% (inactive)"}, {"smiles": "O=C(CN1CCN(c2ccc(F)cc2)CC1)Nc1cccc(C(F)(F)F)c1", "inhibition": "-30.1% (inactive)"}, {"smiles": "COc1ccc(CCNC(=O)COC(=O)Cc2cc(OC)c(OC)c(OC)c2)cc1", "inhibition": "-5.89% (inactive)"}, {"smiles": "CC(C)C1CC2=C(C(=O)OC(C)(C)O2)C(c2ccc(F)cc2)O1", "note": "(stereo not given)", "inhibition": "-37.3% (inactive)"}, {"smiles": "O=C(NNC(=O)c1ccc(-c2ccccc2)cc1)Nc1ccccc1", "inhibition": "-2.91% (inactive)"}, {"smiles": "O=C(NC1CCCCC1)C1CCC(CNS(=O)(=O)c2ccccc2)CC1", "note": "(stereo not given)", "inhibition": "2.63% (inactive)"}, {"smiles": "O=C(COc1ccccc1F)Nc1nc(-c2ccccn2)cs1", "inhibition": "-7.13% (inactive)"}, {"smiles": "Cc1c(C(=O)OC(C)C)sc(NC(=O)c2cccnc2)c1C#N", "inhibition": "-3.46% (inactive)"}, {"smiles": "CC(C)(C)N(CC#CCC(O)(c1ccccc1)C1CCCC1)CCO", "note": "(stereo not given)", "inhibition": "83.9% (active)"}, {"smiles": "CCc1nc2c(OCc3ccc(F)c(F)c3)cccn2c1N(C)C(=O)c1ccco1", "inhibition": "-7.6% (inactive)"}, {"smiles": "CC(=O)c1cccc(NC(=O)C2CCN(C(=O)c3ccccc3Cl)CC2)c1", "inhibition": "-5.19% (inactive)"}, {"smiles": "COCC(=O)N1CCCC(C(=O)c2ccc(C(F)(F)F)cc2)C1", "note": "(stereo not given)", "inhibition": "-12.9% (inactive)"}, {"smiles": "CCCC(=O)N1CCC1(C)C(=O)NCc1ccc(SC)cc1", "note": "(stereo not given)", "inhibition": "-8.63% (inactive)"}, {"smiles": "CCNCCC(=O)N1c2ccccc2Sc2ccc(NC(=O)OCC)cc21", "inhibition": "56% (active)"}, {"smiles": "CCC(C(=O)Nc1ccc(C(C)C)cc1)c1ccccc1", "note": "(stereo not given)", "inhibition": "37.1% (active)"}, {"smiles": "CCCOc1ccc(N2CC(C(=O)Nc3ccccn3)CC2=O)cc1", "note": "(stereo not given)", "inhibition": "-17.6% (inactive)"}, {"smiles": "O=C(O)C(c1ccccc1)C1(O)CCCCC1", "note": "(stereo not given)", "inhibition": "-17.6% (inactive)"}, {"smiles": "O=C(CN1CCCCC1)N1c2ccccc2Sc2ccc(C(F)(F)F)cc21", "inhibition": "96.8% (active)"}, {"smiles": "CC(C)(C)N1C(=O)c2c(C(=O)OCc3ccccc3)[nH]c(-c3ccccc3)c2C1=O", "inhibition": "-12.3% (inactive)"}, {"smiles": "O=C(OCc1nnc(-c2ccccc2)o1)c1cc(=O)[nH]c2ccccc12", "inhibition": "-2.41% (inactive)"}, {"smiles": "CN(CC1CCCN(CCc2cccc(C(F)(F)F)c2)C1)C(=O)c1ccc2nc[nH]c2c1", "note": "(stereo not given)", "inhibition": "84.4% (active)"}, {"smiles": "CCN(CC)c1ccc(NC(=O)CN2CCN(c3ccccn3)CC2)cc1", "inhibition": "-1.84% (inactive)"}, {"smiles": "FC(F)(F)c1cccc(NC(=S)Nc2cccc(Cl)c2)c1", "inhibition": "27.5% (active)"}]}]}
